# TWEAK-Fn14 inh: blocks TWEAK-Fn14 interaction in a reporter cell assay; inhibition, % at 10 µM; 2% of 360,000 active; AID 1159606; TWEAK-stimulated Fn14 reporter cells, luciferase luminescence, 8 h; in the data active = inhibition above about 50%
# PPC-1+TRAIL kill: PPC-1 cancer cell killing with TRAIL present; PPC-1 cells + TRAIL, ATPLite viability luminescence; 0.41% of 220,000 active; cell killing (% activity), % at 4 µM or 5 µM;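 active = cell killing above 50% in the first pass at 4 µM, then a duplicate retest at 5 µM averaging 50% or more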
# TRAIL sens C8: caspase-8 TRAIL sensitization; NB7+C8 cells + TRAIL, ATPlite viability luminescence; inhibition (viability loss, TRAIL sensitization), % at 10 µM; 1% of 360,000 active; AID 624354;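 active = compounds causing at least 50% loss of cell viability in the single-dose screen, relative to plate controls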
# Platelet DG rel: platelet dense granule release activity | human platelet-rich plasma, SFLLRN dense granule ATP release, luminescence | inhibition, %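 (compounds screened at 7.5 µM in platelet-rich plasma)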 | 0.22% of 300,000 active;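 active = mean replicate score, as percent of positive control, at or above 50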
# HSP90 inh: HSP90 refolding inhibition in rabbit reticulocyte lysate. 0.91% of 290,000 active. luciferase refolding luminescence, 3 h. inhibition, % at 5.6 µM;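 active = inhibition above the screen-wide mean plus 3 SD, computed separately per campaign, cut at about 16% in these data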;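 note: inhibitors lower the luminescence because luciferase stays unfolded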
# TROY NFkB inh: blocks TROY-dependent signaling in reporter cells. Q293 LMP1-TROYcd NF-kB luciferase reporter, 4 h. inhibition, % at 10 µM. 0.98% of 360,000 active. AID 1347056;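 active = compounds whose plate-normalised and pattern-corrected inhibition of the luciferase reporter signal at the single screening dose is 50% or more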
# A number is an active result; – = inactive; · = not tested or not shown; ! = not active in a repeat. A selection: hits, their analogues and other compounds. The true share with any hit is near 3.5%.
SMILES,TWEAK-Fn14 inh,PPC-1+TRAIL kill,TRAIL sens C8,Platelet DG rel,HSP90 inh,TROY NFkB inh
CCN(CC(=O)Nc1c(F)cccc1F)C(=O)CCNC(=O)c1ccc([N+](=O)[O-])cc1,–,·,–,–,·,–
Cc1ccccc1OCc1n(CC(=O)OC2CC(C)CCC2C(C)C)c2ccccc2[n+]1C (stereo not given),83!,–,–,–,–,64
CCOc1ccc(CCNC(=O)COc2cc(=O)n(C)c3ccccc23)cc1OCC,–,–,–,–,–,–
Cc1cc(C)c(-c2c(O)c3cccc4c3n(c2=O)CCC4)c(C)c1,55.6,–,–,–,–,–
Cc1nnsc1-c1nc2ccccc2n1C(CCc1ccccc1)c1nc2ccccc2[nH]1 (stereo not given),·,·,–,·,·,·
O=C(CCCN1C(=O)/C(=C\c2ccco2)SC1=S)Nc1ccc2ccccc2c1,59.0,–,–,–,–,–
COc1ccccc1C(=O)NCC(=O)N/N=C/c1cc(Br)ccc1OC(=O)/C=C\c1ccco1,–,–,–,–,–,–
CC(=O)Nc1cccc(NS(=O)(=O)Cc2ccc(Cl)cc2)c1,–,–,–,–,–,–
Cc1cc(C)c(NC(=O)C2CCCO2)c(C)c1NC(=O)C1CCCO1 (stereo not given),–,·,–,–,–,–
COC(=O)c1c(-c2ccc3ccccc3c2)csc1NC(=O)Cc1ccc(OC)c(OC)c1,65,–,–,–,–,–
CC(=O)/C=C/c1ccc2ccccc2n1,64,–,–,–,–,–
COc1ccc(-c2[nH]nc3c2C(c2ccsc2)C(C#N)=C(N)O3)cc1 (stereo not given),–,–,–,–,–,–
Cc1nn(Cc2ccc(C(=O)Nc3nc4c(C)cccc4s3)o2)c(C)c1Br,–,–,–,–,–,·
COc1ccc(-c2noc(N3CCC(C(=O)NCCCN4CCCC(C)C4)CC3)n2)cc1 (stereo not given),–,·,–,–,–,–
CCN1C(=O)c2cccc3c(S(=O)(=O)N(C(C)=O)c4ccc(OC(C)=O)cc4)ccc1c23,–,·,–,·,·,–
O=S(=O)(Nc1ccc(C(O)(C(F)(F)F)C(F)(F)F)cc1)c1cccc2cccnc12,–,·,–,·,·,–
O=C(c1ccco1)N1CCN(C(=O)C2CCCc3c2[nH]c2ccc(Cl)cc32)CC1 (stereo not given),66,–,–,–,–,·
COCc1cc(=O)[nH]c2cc(NC(=O)c3cccc(OC)c3)c(C)cc12,–,·,–,–,–,–
CCCCOc1ccc(Br)cc1/C(C)=N/NC1=NCCN1,51,–,–,–,–,–
CC(C)CC(NC(=O)C(NC(=O)C1CCC(=O)N1C(=O)OCc1ccccc1)C(C)C)C(=O)N1CCCC1C(N)=O (stereo not given),–,·,–,–,–,–
CC1=C(C(=O)Nc2ccccc2)C(c2ccc(C)o2)n2ncnc2N1 (stereo not given),83,–,–,–,–,·
O=C(N/N=C/c1ccc(Sc2nc3ccccc3[nH]2)o1)c1ccncc1,–,–,–,–,–,–
Cc1ccc(CSc2nnc(CCCCCNC(=O)OC(C)(C)C)o2)cc1,–,–,–,–,–,–
Oc1ccc(/C=N/NC(=S)N/N=C/c2ccc(O)cc2)cc1,–,–,–,115,–,–
COc1ccc(NC(=O)c2ccc(F)cc2)cc1S(=O)(=O)Nc1cc(C)ccc1Br,60,–,–,–,–,–
SMILES,TWEAK-Fn14 inh,PPC-1+TRAIL kill,TRAIL sens C8,Platelet DG rel,HSP90 inh,TROY NFkB inh
COc1ccc(CNC(=O)N2CCc3ccccc3C2)cc1Cl,–,·,–,–,16,–
O=C(CCCn1c(=S)[nH]c2ccccc2c1=O)NCCSCc1ccccc1,–,–,–,–,–,–
COc1ccc(-c2[nH]ncc2CNC(C)CCn2cccn2)c(F)c1 (stereo not given),–,–,–,–,–,–
O=C(NCCc1ccccc1)C1CC(=O)N(c2ccc3c(c2)OCCO3)C1 (stereo not given),–,·,–,–,·,–
COc1ccc(C(=O)Oc2ccc(C(=S)N3CCOCC3)cc2)cc1,–,–,–,–,–,–
COc1ccc(S(=O)(=O)NCC2(N3CCOCC3)CCCCC2)cc1OC,–,·,–,·,·,–
Cc1ccc(NS(=O)(=O)c2cc([N+](=O)[O-])ccc2NNC(=S)Nc2cccc(Cl)c2)c(C)c1,–,–,–,–,–,62.0
COC(=O)c1cc(=O)n(Cc2ccco2)c(=Nc2ccc(F)cc2)s1,56,–,–,–,–,–
CC(COc1ccccc1)OC(=O)Nc1ccccc1 (stereo not given),–,·,–,·,·,–
CCOC(=O)N1CCC(N2C(=O)c3ccccc3C2Nc2cc(OC)c(OC)c(OC)c2)CC1 (stereo not given),–,–,–,64,–,–
CCOc1ccc2[nH]c3c(N4CCc5ccccc5C4)ncnc3c2c1,–,–,–,–,–,–
Cc1cc(=O)n2[nH]c(-c3ccc(F)cc3)nc2n1,–,–,51,–,–,–
Cc1ccc(NC(=S)N(CCN2CCOCC2)Cc2cc3cc4c(cc3[nH]c2=O)OCCO4)cc1,–,–,–,–,–,–
c1ccc(OCCCCn2cnc3ccccc32)cc1,74,–,–,–,–,·
O=C(Nc1ccc(NS(=O)(=O)c2ccccc2)cc1)c1ccc(Cl)cc1,–,·,–,–,–,–
COC(=O)[C@H](CC(C)C)NC(=O)Nc1ccc2c(c1)OCCO2,66,–,–,–,–,–
CC(OC(=O)/C=C/c1ccc2ccccc2n1)C(=O)N(C)c1ccccc1 (stereo not given),–,·,–,·,·,–
CC[N+]1=C(C)C(C)(C)c2cc(C)ccc21,69,–,–,–,–,–
CSCCC(NC(=O)c1ccccc1)C(=O)NNC(=O)c1csc(N2CCOCC2)n1 (stereo not given),–,·,–,–,–,–
COc1ccc(-c2csc(C(NC(C)=O)c3cccc(F)c3)n2)cn1 (stereo not given),–,·,–,·,·,–
CCOC(=O)c1cnc2ccc(OCC)cc2c1NCc1ccccc1OC,72,–,–,–,–,54
CCS(=O)CCSc1nc2ccccc2s1 (stereo not given),80,–,–,–,–,60
CC1=C(C(=O)N(C(C)C)C(C)C)CC(CC(=O)NC2CC2)C(=O)N1Cc1ccccc1 (stereo not given),–,·,–,·,·,–
Cc1oc2ccc(O)c(CN3CCOCC3)c2c1C(=O)c1ccc(Cl)cc1,–,–,–,–,–,–
CCN1C(=O)C(=Cc2cccc(OC)c2Oc2ccc([N+](=O)[O-])cc2[N+](=O)[O-])SC1=S,91,·,–,–,–,–
Cc1ccc(-c2nc3cccnc3o2)cc1NC(=O)COc1ccc(C(C)(C)C)cc1,59,–,–,–,–,55
COc1ccc(-c2cn3c(C)c(C(=O)Nc4cc(NC(C)=O)ccc4OC)sc3n2)cc1,–,–,–,–,54,–
Cn1c(N)c(C(=O)CSc2nn(-c3ccccc3)c(=S)s2)c(=O)n(C)c1=O,54,·,–,·,·,58
